Compounds without any hit were thinned out: in the full panel of roughly 83,000, 20% have a hit.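 Results are percent growth after 48 hours of single-concentration exposure. 100 means growth as in untreated cells, lower positive values show inhibition; negative values down to -100 show cell death.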 Values without a mark were called inactive. Active and inactive are the calls of the source.

This test has as its system EKVX NSCLC. Put plainly: NCI-60 one-dose screen, 48 h (100 = growth as untreated, 0 = no growth, -100 = all killed). The note with it: 10 µM. The protocol: Growth inhibition of the EKVX human Non-Small Cell Lung tumor cell line is measured as a screen for anti-cancer activity. Cells are grown in 96 well plates and exposed to the test compound for 48 hours. Compounds are tested at a single concentration, which is 10^-5 M for most compounds. The reported endpoint is percent growth (GI% or GIPRCNT), where numbers from 0 - 100% represent growth inhibition, and numbers from -100% - 0 represent cell death. For example, a value of 40 represents 60% growth inhibition. A value of 0 means no net growth occurred over the course of the experiment. A value of -40 indicates 40% of cells at the beginning of the experiment died by the end of the experiment. A value of -100 means all cells are dead at the end of the experiment.
NCI-60 Human Tumor Cell Lines Screen was performed using the standard one-dose NCI protocol, which is described in more detail at https://dtp.cancer.gov/discovery_development/nci-60/default.htm.
Compounds with GIPRCNT values below 10 were considered active. Activity score was based on GIPRCNT using the following formula: […]
Score is 0 for GIPRCNT values of 100 or above, 50 for GIPRCNT values of 0, and 100 for GIPRCNT values of -100.
Take `COc1ccc(Cn2cc3c(c2-c2cc(OC)c(OC)c(OC)c2)CCc2cnoc2-3)cc1[N+](=O)[O-]`: the growth was 20.4%.

Take `c1ccc(CC(NCCNC(Cc2ccccc2)c2ccccc2)c2ccccc2)cc1` (stereo not given): the growth is 23%. The same measure for `O=C(O)CCCN1C(=O)NC2(C1=O)c1ccccc1-c1ccccc12`: 98.3%. With `CC1(C)CC(OCCCC[P+](c2ccccc2)(c2ccccc2)c2ccccc2)CC(C)(C)N1O` the figure was 3.22% (active); with `CC(=O)CS(C)(=O)=O`, 93.6%; with `O=S(=O)(NC1c2ccccc2Oc2ccccc21)c1cc(Cl)ccc1Cl`, 98.6%.

For `O=C(NNc1nc(N2CCCC2)nc(N2CCCC2)n1)c1ccccc1`, the growth was 102%. For `Cc1cn(C(=O)/C(Cl)=C(/Cl)C(=O)O)c2ccccc12`, the growth is 81.7%.

As for `COc1cccc(C(=O)N(c2ccc(F)c(F)c2)C(C(=O)NC(C)(C)C)c2cc3c(C)cc(C)cc3nc2Cl)c1` (stereo not given), the growth was 54.5%. The same measure for `O=C(Nc1cccc([N+](=O)[O-])c1)NN1CCCCCC1`: 81.3%; for `CCSc1nc2c([nH]1)c(=O)n(C)c(=S)n2C`: 95.5%. With `O=C(c1ccccc1)C(Nc1ccccc1)c1ccccc1` (stereo not given) the figure was 86.2%; with `COc1cc(/C=C/C(=O)c2cc(-c3ccccc3)ccc2O)cc(OC)c1OC`, 54%; with `O=C(N/N=C\c1cc(Cl)ccc1O)c1ccncc1`, 83.2%. On to `COc1ccc(COC(=O)CC(C)C)cc1`, for which the growth is 101%.

As to `C/C(=N/NC(=O)c1sc(=S)n(C)c1N)c1cc2cc(Cl)ccc2o1`, the growth was 98.5%. The same measure for `CC(C)/C(=N/O)c1ccccc1`: 102%; for `Cc1ccc2nc3[nH]c(=O)[nH]c(=O)c3c(N)c2c1`: 59.9%. With `CNC(=O)c1cc(Oc2ccc(NC(=O)Nc3ccc(Cl)c(C(C)(C)C)c3)c(F)c2)ccn1`, the growth is 29.9%. As for `CC(C)CCN(CCCNc1c2c(nc3cc(Cl)ccc13)CCCC2)CCC(C)C`, the growth is 54.4%. `CN(C)c1ccc2cc(-c3cc4c(oc3=O)-c3ccccc3OC4O)c(=O)oc2c1` (stereo not given): the growth was 22.6%.

Turning to `COc1cc(OC)cc(-c2n/c(=C\c3c(O)[nH]c4ccc(OC)cc34)cc3c2=Nc2ccccc2-3)c1`, the growth was 96.6%. The same measure for `c1ccc(C2CCCCC2)c(OCCCCCN2CCNCC2)c1`: 67.4%; for `C/C(=N\NC(N)=S)C(C)(C)O`: 67.1%. With `Cc1cc(C)c2nc(C)c(C)[n+]([O-])c2c1` the figure was 99.1%; with `O=C(CSc1nnc(-c2ccc(Cl)cc2)o1)c1ccccc1`, 102%; with `CC[C@@]1(C(N)=O)CC2C=CC1C2` (stereo not given in full), 102%. Consider `Cc1ccc(S(=O)(=O)Oc2ccccc2-c2ccccc2)cc1`, for which the growth is 46%. The same measure for `COc1cc(N=C2C(=O)N(Cc3ccccc3)c3ccccc32)cc(OC)c1OC`: 101%; for `CCCc1ccnc(NS(=O)(=O)c2ccc(N)cc2)n1`: 58.5%. With `COc1ccc2nc(NC(=O)Nc3c(F)cccc3F)sc2c1` the figure was 102%; with `c1ccc(CNc2nc(Nc3ccc(-c4nc5ccccc5[nH]4)cc3)c3cn[nH]c3n2)cc1`, 18%; with `CCOC(=S)Sc1ccc([N+](=O)[O-])cc1[N+](=O)[O-]`, 98%. The same measure for `CCCCCc1cc[n+](CC(=O)c2ccc(Cl)cc2)cc1`: 93.1%. In the case of `O=C(O)CCCCSCCCCC(=O)O`, the growth is 106%. The same measure for `Clc1cc(Cl)c(Cl)c(-c2nc(-c3cccnc3)cs2)c1`: 93.2%; for `CCN(CC)CCOC(=O)c1ccc(NC(=O)Nc2cccc(Cl)c2)cc1`: 99.2%. The same measure for `CCN(CC)CCOC(=O)c1ccc(N=Nc2ccc(O)c(OC)c2)cc1`: 99.2%. Take `COc1ccc(-c2nc(SCC(=O)c3ccc(Br)cc3)[nH]c(=O)c2C#N)cc1`: the growth was 107%. On to `CN(C)Cc1cccs1`, for which the growth is 103%.

For the origin of these results see PubChem BioAssay (NCI).
